CHRM1 antagonist = blocks human M1 muscarinic receptor; CHO-K1 hM1, Fluo-8 calcium fluorescence, ACh EC80 antagonist; P11229; 360,000 compounds, 1.3% hits; inhibition, % at 3 µM; AID 588852;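 active = percent inhibition above its own plate's cutoff, namely the mean of that plate's compound wells plus 3 SD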;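 also: peak over basal fluorescence ratio during 140 s after agonist addition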
Target sequence (P11229 whole entry, looked up): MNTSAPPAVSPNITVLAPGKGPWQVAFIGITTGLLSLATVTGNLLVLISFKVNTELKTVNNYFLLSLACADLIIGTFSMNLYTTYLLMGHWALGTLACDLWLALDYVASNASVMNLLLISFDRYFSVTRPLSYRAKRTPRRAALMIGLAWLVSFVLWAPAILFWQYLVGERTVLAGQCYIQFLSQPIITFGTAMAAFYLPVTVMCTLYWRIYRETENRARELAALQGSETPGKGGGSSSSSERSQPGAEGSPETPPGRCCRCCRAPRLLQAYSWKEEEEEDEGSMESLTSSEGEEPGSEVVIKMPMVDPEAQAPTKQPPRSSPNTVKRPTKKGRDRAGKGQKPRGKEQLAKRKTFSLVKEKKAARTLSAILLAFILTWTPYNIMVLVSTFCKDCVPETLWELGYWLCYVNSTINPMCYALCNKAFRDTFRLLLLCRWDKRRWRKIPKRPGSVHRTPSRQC
M1 PAM = potentiates human M1 receptor response to acetylcholine. P11229. CHO-K1 hM1, Fluo-8 calcium fluorescence, ACh EC20; 0% = ACh EC20, 100% = maximal ACh. activation, % at 3 µM. 360,000 compounds, 0.088% hits; in the data active = activation above about 19%, passing the limit was not always enough
M1 ag = human M1 muscarinic receptor agonism. CHO-K1 hM1, Fluo-8 calcium fluorescence, agonist mode; 0% DMSO, 100% acetylcholine EC100. activation, % at 3 µM. 360,000 compounds, 0.33% hits;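 active = activation above the run's mean compound activation plus 3 SD, cut at about 16% in these data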;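 also: peak over basal fluorescence ratio within a 140 s kinetic read after compound addition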
CHO-K1 Ca ag = M1 agonist counterscreen hit in parental CHO-K1 cells. Fluo-8 calcium fluorescence; scaled to maximal ATP response, vehicle zero. activation, % at 3 µM. 360,000 compounds, 0.48% hits. AID 602248; in the data active = activation above about 15%;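 also: untransfected CHO-K1 host cells lacking M1 receptor as counterscreen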
CHO-K1 Ca antag = counter-screen for M1 antagonists: effect in parental CHO-K1 cells; ATP-induced calcium, Fluo-8 fluorescence; 360,000 compounds, 0.6% hits; AID 602250; inhibition, % at 3 µM;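 active = inhibition above a per-plate cutoff, the plate's mean sample inhibition plus 3 SD, cut at about 24% in these data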
M1 PAM parental = counter-screen for M1 PAMs: effect in parental CHO-K1 cells; ATP EC20, Fluo-8 calcium fluorescence; 0% at ATP EC20, 100% at ATP max; activation, % at 3 µM; 360,000 compounds, 0.02% hits;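 active = activation above the run cutoff, the mean activation of all test compounds plus 3 SD, cut at about 40% in these data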;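 also: peak over basal fluorescence ratio in a 140 s read after ATP addition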
Each line names hits and unclear results; the compound was inactive in the other large screens. The list is not random: actives were taken first. Their share in the collection is about 2.3%.

Cc1cc(/C=C2/SC(=S)N(c3cccc(C(F)(F)F)c3)C2=O)c(C)n1-c1cccnc1	CHRM1 antagonist 43.4, CHO-K1 Ca antag 35.8
Cc1ccc(S(=O)(=O)N2CCN(C(C)CC(=O)O)CC2)cc1 (centres undefined)	none
COc1ccc(NS(=O)(=O)c2cccc(NC(=O)c3ccc(Cl)nc3)c2)cc1	CHO-K1 Ca antag 43
CCN1CCN(Cc2cccc(Oc3ccc(Cl)cc3)c2)CC1	CHRM1 antagonist 53.5
CNC(=O)C(=O)NCCc1ccc(Cl)cc1	M1 PAM 21
CC1=C(C(=O)Nc2ccccc2C(=O)NCCCOC(C)C)SCCO1	none
Cn1c(N2CCCC2)nc2c1c(=O)n(Cc1ccc(Cl)cc1)c(=O)n2C	none
Cc1nn(C(C)C(=O)NCCN2CCCCCC2)c(=O)c2nn(-c3ccccc3)c(C)c12 (centres undefined)	CHRM1 antagonist 57.6
O=C(Nc1ccnn1C1CCN(C2CCC2)CC1)c1ccccc1	none
Cc1onc(-c2ccccc2)c1C(=O)Nc1ccc(Cl)c(S(=O)(=O)N2CCOCC2)c1	none
CC1(C)CC(NC(=O)N2c3ccccc3Sc3ccccc32)CC(C)(C)N1	CHRM1 antagonist 50
CCOc1cc(/C=C2\SC(=S)N(C(C(=O)O)c3ccccc3)C2=O)ccc1O (centres undefined)	M1 ag 19.1, CHO-K1 Ca ag 28.8
CC1=C(C(=O)Nc2ccccc2)C(c2ccco2)C(C#N)=C(SCC(=O)OC(C)C)N1 (centres undefined)	CHRM1 antagonist 32.6
CCCCN1C(=O)C(CC(=O)NC2CCCC2)CC(C(=O)N(CC)CC)=C1C (centres undefined)	CHO-K1 Ca antag 26.2
CC(=O)C1=CCC(c2ccc(Cl)cc2)N(S(=O)(=O)c2ccccc2C)C1 (centres undefined)	none
CCCC(=O)Nc1nnc(SCC(=O)Nc2ccc(OCC)cc2)s1	none
CCCOc1ccc(C(=O)NNC(=S)NC(=O)c2ccccc2[N+](=O)[O-])cc1	CHO-K1 Ca ag 15.4
Cc1ccccc1N(CC(=O)NC1CCCCC1)C(=O)CCCC(=O)Nc1ccccn1	none
O=[N+]([O-])CC(c1ccccc1)c1c[nH]c2ccccc12 (centres undefined)	none
CCOC(=O)CNC(=O)Cn1cnc2c(nnn2-c2ccc(OC)cc2)c1=O	none
O=C(Nc1ccccc1)c1nc[nH]c1C(=O)NCCNC(=O)c1[nH]cnc1C(=O)Nc1ccccc1	CHRM1 antagonist 25.0
CCc1nnc(NC(=O)C2c3ccccc3Oc3ccccc32)s1	CHRM1 antagonist 36.5
COc1ccc(C2/C=C\CN(C(=O)Nc3ccccc3)CC(=O)N2Cc2ccc(F)cc2)cc1 (centres undefined)	none
O=c1c2ccccc2nc(COc2ccccc2)n1/N=C/c1cn[nH]c1-c1ccccc1	CHRM1 antagonist 28.4
Cc1nc2sc(C(c3ccc(Cl)cc3)N3CC(C)OC(C)C3)c(O)n2n1 (centres undefined)	M1 PAM 23
CC1(C)CC(=O)C2=C(C1)OC(N)=C(C#N)C2c1cc2c(cc1[N+](=O)[O-])OCO2 (centres undefined)	CHRM1 antagonist 38.1
O=C(NCc1ccccc1Cl)c1ccc2c(=O)n(CCCN3CCCC3=O)c(=S)[nH]c2c1	CHO-K1 Ca antag 30
CC12CCC(=O)N1C(C(=O)Nc1ccc(SC(F)F)cc1)CS2 (centres undefined)	none
Cc1onc(-c2c(F)cccc2Cl)c1C(=O)N1CCN(c2ncc(Br)cn2)CC1	none
O=C(CSc1cc(Cl)ccc1Cl)NCC(=O)Nc1ccc(F)c(F)c1F	CHO-K1 Ca ag 15
CCOC(=O)C1=C(C)NC(=O)/C1=C\N(C)C	CHO-K1 Ca antag 28
CC(=O)c1ccc2c3c(cccc13)C(=O)N(c1c(C)nn(C)c1C)C2=O	none
COCCN(CC1CCCN(C2Cc3ccccc3C2)C1)C(=O)CCC(N)=O (centres undefined)	CHRM1 antagonist 46.9
CC1CCCCN1CC(=O)NC(c1ccccc1)c1ccccc1 (centres undefined)	CHRM1 antagonist 60
O=C(Nc1ccc(CN2CCS(=O)(=O)CC2)cc1)c1ccc(Cl)cc1	none
COc1cccc(N2CCN(c3ncnc4c3[nH]c3ccc(F)cc34)CC2C)c1 (centres undefined)	CHRM1 antagonist 83, CHO-K1 Ca antag 55
Cc1ccc(C(C)NC(=S)NCc2ccc(F)cc2)cc1C (centres undefined)	none
O=S(=O)(NCc1ccccc1)c1ccc(NC(=S)NCc2ccco2)cc1	none
COC(=O)c1cccnc1-n1c(=O)c2cccnc2n(Cc2ccc([N+](=O)[O-])cc2)c1=O	M1 ag 18.3
CC(C)(C)C(=O)CSc1nnc(Nc2ccccc2)s1	none
COc1ccc(N(CCC#N)S(=O)(=O)c2cccc3nsnc23)cc1	CHRM1 antagonist 25
Nc1ccc(-c2nc3ccc(C(=O)O)cc3s2)cc1	none
COc1ccc(NC(=S)NC(=O)Cc2ccccc2)c(OC)c1	none
CCOC(=O)C1CCCN(C(=O)c2cc(-c3ccco3)nc3ccccc23)C1 (centres undefined)	M1 ag 25
NC(=S)NN=C1C=CCCC1	none
CCc1nc(C)c(C(=O)N2CCCC(C(=O)Nc3cccc(-c4cccc(C)c4)c3)C2)o1 (centres undefined)	none
O=C(CNC(=O)c1cccc(Cl)c1)Nc1ccc(F)c(F)c1F	none
FC(F)(F)c1nc(-c2ccncc2)ncc1-c1nnnn1-c1ccccc1	none
Cc1ccc(C(C(=O)NC2CCCC2)N(Cc2ccc3c(c2)OCO3)C(=O)c2snc(C(N)=O)c2N)cc1 (centres undefined)	CHRM1 antagonist 24.3
COC(=O)Cn1c(=O)n(CCc2ccccc2)c(=O)c2c3c(sc21)CCCC3	CHRM1 antagonist 76.9
COC(=O)c1ccc(CSc2ncnc3c2oc2ccccc23)o1	none
NS(=O)(=O)c1ccc(CCNC(=O)c2ccc3c(c2)N(Cc2ccccc2)CCS3)cc1	CHRM1 antagonist 36.7
CC(C)N(CCCNC(=O)Cn1c(=O)c2cccn2c2ccccc21)Cc1ccccc1	none
COc1cccc(C2CC(c3cccs3)=NN2C(=O)CSC2=NN3CCCC(=O)N=C3S2)c1OC (centres undefined)	CHO-K1 Ca antag 24
CC(C)c1ccc(OCC(=O)Nc2ccc(S(=O)(=O)Nc3ccccn3)cc2)cc1	M1 ag 24.2
CCCn1c(=O)c(Br)cn(-c2ccccc2C)c1=O	none
CNS(=O)(=O)c1ccc(NC(=O)C2c3ccccc3Oc3ccccc32)cc1	none
COC(=O)[C@]1(Cc2ccccc2)N[C@H](c2ccc(-c3cc(C(C)=O)cs3)cc2)[C@@H]2C(=O)N(C)C(=O)[C@@H]21	none
CCc1nc2ccc(C(=O)N(C)CCCN(C)C)cn2c1N(C)Cc1cc2ccccc2s1	CHRM1 antagonist 38
O=C1NC(c2ccccc2)CCO1 (centres undefined)	M1 PAM 29.3
C/C(COc1ccccc1)=N\NC(=O)c1nnn(-c2nonc2N)c1CSc1ccc(C)cc1	none
Cc1ccccc1C(=O)Nc1cccc(C(=O)Nc2ccccc2C(=O)O)c1	CHO-K1 Ca antag 26
CCCCCCCCn1c2c(c(=N)c3ccccc31)CCC2	CHRM1 antagonist 47, CHO-K1 Ca antag 31
Cc1ccc(S(=O)(=O)NCCc2ccncc2)cc1C	CHO-K1 Ca ag 18
Cc1ccc(NCc2nc(SCC(=O)Nc3ccccc3)n[nH]2)cc1	none
CSc1ccc(CNc2ncc(-c3cccc([N+](=O)[O-])c3)n2C)cc1	CHRM1 antagonist 65
O=C(CCC(=O)c1ccccc1)Nc1ccccc1OC(F)F	none

Screening data (PubChem BioAssay)
